According to PubChem BioAssay (Tox21):
“And” between values parts separate entries of the source, which are not always exact repeats. Identical values can stand only once. Records with an inconclusive call do not appear. Entries that show only a call come without a potency. More than one record can exist for a structure, and the calls need not agree. The source made the active and inactive calls. Unless noted, the call rests on the fitted dose curve; in most records, active means well fitted curve in the direction sought with a large enough effect in the repeat runs; inconclusive means weak or mixed curves; inactive means no such curve, though single readings can be large; an effect the other way counts as inactive or inconclusive.

Key:
[1] = qHTS assay to identify small molecule antagonists of the thyroid receptor (TR) signaling pathway - cell viability counter screen (AID 743064); further: nearly all actives have a fitted effect of over 50% in size
In short: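 Same-well viability check: GH3.TRE-Luc cells stimulated with 1 nM T3 alongside test compound for 23.5 h, followed by CellTiter-Fluor fluorescence.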

[2] = system: thyroid hormone receptor (rat, GH3 cells); experiment: qHTS assay to identify small molecule agonists of the thyroid receptor (TR) signaling pathway (AID 743066; calls by dose curve)
[3] = target: Estrogen receptor (Homo sapiens) (UniProt P03372); experiment: qHTS assay to identify small molecule antagonists of the estrogen receptor alpha (ER-alpha) signaling pathway (AID 743069; active means well fitted curve in the direction sought with a large enough effect in the signal ratio in the repeat runs, not every such curve was filed as active; the % refers to the signal ratio)
Estrogen receptor (Homo sapiens), sequence (P03372 whole entry, looked up): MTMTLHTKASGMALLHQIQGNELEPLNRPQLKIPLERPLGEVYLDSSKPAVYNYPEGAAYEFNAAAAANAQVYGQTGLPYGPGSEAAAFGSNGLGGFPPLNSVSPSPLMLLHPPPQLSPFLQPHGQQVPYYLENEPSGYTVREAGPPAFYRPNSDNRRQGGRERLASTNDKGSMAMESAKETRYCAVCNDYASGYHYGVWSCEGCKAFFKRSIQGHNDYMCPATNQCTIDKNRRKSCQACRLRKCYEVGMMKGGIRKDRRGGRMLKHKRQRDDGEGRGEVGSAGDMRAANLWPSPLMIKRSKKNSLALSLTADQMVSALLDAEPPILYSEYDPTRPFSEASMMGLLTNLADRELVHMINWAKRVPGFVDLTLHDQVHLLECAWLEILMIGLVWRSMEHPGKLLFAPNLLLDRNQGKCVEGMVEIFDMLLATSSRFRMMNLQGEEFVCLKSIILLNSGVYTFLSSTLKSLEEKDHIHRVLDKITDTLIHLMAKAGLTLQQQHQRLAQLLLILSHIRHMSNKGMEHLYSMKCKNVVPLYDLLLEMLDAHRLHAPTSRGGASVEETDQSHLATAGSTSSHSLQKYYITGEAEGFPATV
In short: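 Screening used a UAS-driven beta-lactamase reporter integrated into HEK293 cells expressing ER-alpha, stimulated with 17beta-estradiol alongside test compounds over 18 hr at 37C; signal came from LiveBLAzer B/G FRET fluorescence.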

[4] = qHTS assay to identify small molecule antagonists of the estrogen receptor alpha (ER-alpha) signaling pathway - cell viability counter screen (AID 743074; calls by dose curve; further: nearly all actives have a fitted effect of over 45% in size)
[5] = target: Estrogen receptor (Homo sapiens) (UniProt P03372); experiment: qHTS assay to identify small molecule agonists of the estrogen receptor alpha (ER-alpha) signaling pathway (AID 743075; calls by dose curve)
[6] = target: Estrogen receptor (Homo sapiens) (UniProt P03372); experiment: qHTS assay to identify small molecule agonists of the estrogen receptor alpha (ER-alpha) signaling pathway using the BG1 cell line (AID 743079); further: nearly all actives have a fitted effect of over 20% in size; further: potency means the concentration at half of the fitted maximal effect
[7] = qHTS assay to identify small molecule antagonists of the estrogen receptor alpha (ER-alpha) signaling pathway using the BG1 cell line (AID 743080; calls by dose curve;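 further: BG1 cells stimulated with 17beta-estradiol alongside compound; series mostly up to about 70 µM; nearly all actives have a fitted effect of over 25% in size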)
In short: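 Readout is ONE-Glo luminescence, taken 30 min at room temperature after reagent addition, preceded by a CellTiter-Fluor viability read; BG1-Luc-4E2 cells had received compound and 17beta-estradiol for 21.5 h at 37 C.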

[8] = qHTS assay to identify small molecule antagonists of the estrogen receptor alpha (ER-alpha) signaling pathway using the BG1 cell line - cell viability counter screen (AID 743081);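 further: compound given together with 17beta-estradiol as the ER stimulus; series mostly up to about 70 µM; nearly all actives have a fitted effect of over 45% in size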
Aromatase (Homo sapiens) = Aromatase (Homo sapiens) (UniProt P11511); experiment: qHTS assay to identify aromatase inhibitors (AID 743083); further: series mostly up to about 70 µM; nearly all actives have a fitted effect of over 55% in size
Aromatase (Homo sapiens), sequence (P11511 whole entry, looked up): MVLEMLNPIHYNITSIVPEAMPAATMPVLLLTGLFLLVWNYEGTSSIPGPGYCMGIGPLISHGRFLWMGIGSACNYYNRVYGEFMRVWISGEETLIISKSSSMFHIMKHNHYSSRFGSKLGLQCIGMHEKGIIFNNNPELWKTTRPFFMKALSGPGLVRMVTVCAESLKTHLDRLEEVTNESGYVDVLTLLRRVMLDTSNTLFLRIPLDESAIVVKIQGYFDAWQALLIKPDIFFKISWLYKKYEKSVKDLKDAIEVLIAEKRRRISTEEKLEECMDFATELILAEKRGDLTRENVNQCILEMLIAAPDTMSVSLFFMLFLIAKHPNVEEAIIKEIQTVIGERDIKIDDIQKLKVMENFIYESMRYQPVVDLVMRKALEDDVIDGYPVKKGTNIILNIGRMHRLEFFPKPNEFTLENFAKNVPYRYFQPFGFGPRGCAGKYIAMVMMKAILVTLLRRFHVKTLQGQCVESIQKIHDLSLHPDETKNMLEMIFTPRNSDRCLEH

[9] = qHTS assay to identify aromatase inhibitors - cell viability counter screen (AID 743084);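 further: cells stimulated with testosterone during compound exposure; nearly all actives have a fitted effect of over 55% in size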
[10] = target: Aryl hydrocarbon receptor (Homo sapiens) (UniProt P35869); experiment: qHTS assay to identify small molecule that activate the aryl hydrocarbon receptor (AhR) signaling pathway (AID 743085); further: nearly all actives have a fitted effect of over 15% in size; further: potency means the concentration at half of the fitted maximal effect;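 on activation: HG2L7.5c1 human HepG2 liver cells with stably integrated DRE-driven firefly reporter; series mostly up to about 70 µM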
Aryl hydrocarbon receptor (Homo sapiens), sequence (P35869 whole entry, looked up): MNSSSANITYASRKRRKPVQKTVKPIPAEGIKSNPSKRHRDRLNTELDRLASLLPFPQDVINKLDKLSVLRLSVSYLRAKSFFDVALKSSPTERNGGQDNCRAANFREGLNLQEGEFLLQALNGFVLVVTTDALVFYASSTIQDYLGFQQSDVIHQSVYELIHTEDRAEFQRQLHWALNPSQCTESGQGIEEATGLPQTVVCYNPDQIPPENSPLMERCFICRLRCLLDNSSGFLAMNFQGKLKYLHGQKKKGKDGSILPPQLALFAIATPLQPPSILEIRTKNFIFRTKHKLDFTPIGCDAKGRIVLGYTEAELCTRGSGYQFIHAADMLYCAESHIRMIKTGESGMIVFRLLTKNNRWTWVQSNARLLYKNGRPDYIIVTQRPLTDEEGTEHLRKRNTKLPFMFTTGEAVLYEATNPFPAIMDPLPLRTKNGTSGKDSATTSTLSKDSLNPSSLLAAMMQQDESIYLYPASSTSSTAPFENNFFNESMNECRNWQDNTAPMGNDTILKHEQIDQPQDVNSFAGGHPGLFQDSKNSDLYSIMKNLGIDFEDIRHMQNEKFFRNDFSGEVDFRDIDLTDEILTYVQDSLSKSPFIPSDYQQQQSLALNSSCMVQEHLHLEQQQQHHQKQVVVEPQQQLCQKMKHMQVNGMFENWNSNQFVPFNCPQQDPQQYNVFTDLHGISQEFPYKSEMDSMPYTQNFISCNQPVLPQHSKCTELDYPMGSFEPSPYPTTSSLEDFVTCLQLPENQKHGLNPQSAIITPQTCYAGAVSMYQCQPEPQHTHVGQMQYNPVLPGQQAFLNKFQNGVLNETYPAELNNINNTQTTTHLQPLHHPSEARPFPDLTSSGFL
In short: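 Reporter assay in engineered HepG2 line HG2L7.5c1, whose plasmid carries twenty dioxin responsive elements upstream of firefly luciferase. Treatment lasted 24 h at 37C; ONE-Glo luminescence gauged induction.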

[11] = qHTS assay to identify small molecule that activate the aryl hydrocarbon receptor (AhR) signaling pathway - cell viability counter screen (AID 743086);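 further: HepG2 liver cells carrying the AhR DRE luciferase reporter; series mostly up to about 70 µM; nearly all actives have a fitted effect of over 45% in size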
In short: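 HepG2-AhR-luc (HG2L7.5c1) cells, 4000/well, were preincubated 5 h at 37C, exposed to compound in qHTS format for 24 hr at 37C, then given CellTiter-Fluor for 30 min; viability was read as fluorescence in the reporter wells.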

[12] = target: Peroxisome proliferator-activated receptor gamma (Homo sapiens) (UniProt P37231); experiment: qHTS assay to identify small molecule agonists of the peroxisome proliferator-activated receptor gamma (PPARg) signaling pathway (AID 743094; active means well fitted activation curve with a large enough effect in the signal ratio in the repeat runs, not every such curve was filed as active; the % refers to the signal ratio)
Peroxisome proliferator-activated receptor gamma (Homo sapiens), sequence (P37231 whole entry, looked up): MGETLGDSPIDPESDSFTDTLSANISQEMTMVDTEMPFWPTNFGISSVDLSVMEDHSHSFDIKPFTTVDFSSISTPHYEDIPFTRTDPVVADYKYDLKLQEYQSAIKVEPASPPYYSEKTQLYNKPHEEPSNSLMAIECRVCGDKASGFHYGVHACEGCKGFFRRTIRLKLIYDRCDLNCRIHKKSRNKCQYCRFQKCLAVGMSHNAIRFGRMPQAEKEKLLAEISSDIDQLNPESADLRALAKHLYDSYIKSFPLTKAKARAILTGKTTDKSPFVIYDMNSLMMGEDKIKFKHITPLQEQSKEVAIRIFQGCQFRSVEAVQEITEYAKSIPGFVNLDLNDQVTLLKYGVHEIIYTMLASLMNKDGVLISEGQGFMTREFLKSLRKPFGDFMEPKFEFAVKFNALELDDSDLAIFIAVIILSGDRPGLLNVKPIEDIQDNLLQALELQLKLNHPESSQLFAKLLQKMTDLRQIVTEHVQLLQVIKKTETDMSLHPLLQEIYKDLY
In short: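 Cells from the PPARg UAS-bla HEK293H line are plated and incubated 5 h at 37C. Compounds in DMSO are pinned in and left 17 h at 37C. LiveBLAzer B/G substrate is then added for 1 h at room temperature before fluorescence is measured.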

[13] = target: Peroxisome proliferator-activated receptor gamma (Homo sapiens) (UniProt P37231); experiment: qHTS assay to identify small molecule antagonists of the peroxisome proliferator-activated receptor gamma (PPARg) signaling pathway (AID 743191; calls by dose curve; further: nearly all actives have a fitted effect of over 30% in size; further: potency means the concentration at half of the fitted maximal effect)
In short: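 GeneBLAzer PPARg UAS-bla HEK293H cells carrying a UAS-driven beta-lactamase reporter were plated at 3000 cells/well, preincubated 5 h at 37C, then given compound for 17 h at 37C; LiveBLAzer B/G FRET substrate was read after 1 h at room temperature.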

[14] = qHTS assay to identify small molecule antagonists of the peroxisome proliferator-activated receptor gamma (PPARg) signaling pathway - cell viability counter screen (AID 743194); further: nearly all actives have a fitted effect of over 55% in size
In short: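 PPARg-UAS-bla HEK293H cells were plated, rested 5 h at 37 C, then treated with compounds plus rosiglitazone (50 nM final) for 17 h at 37 C; viability was then read by CellTiter-Glo luminescence after 30 min at room temperature.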

[15] = qHTS assay for small molecule agonists of the antioxidant response element (ARE) signaling pathway (AID 743202; active means well fitted activation curve with a large enough effect in the signal ratio in the repeat runs, not every such curve was filed as active; the % refers to the signal ratio; further: potency means the concentration at half of the fitted maximal effect)
In short: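 Steps: seed ARE-bla HepG2 cells (2,000/well); incubate 5 h at 37 C; add compounds by pin tool; incubate 16 h at 37 C; add FRET substrate; read fluorescence after 2 h at RT.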

[16] = qHTS assay for small molecule agonists of the antioxidant response element (ARE) signaling pathway - cell viability counter screen (AID 743203; calls by dose curve; further: nearly all actives have a fitted effect of over 55% in size)
In short: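 Cytotoxicity was tested in parallel with the ARE reporter screen. ARE-bla HepG2 cells were exposed to compounds for 16 hrs, and viability was taken from CellTiter-Glo luminescence.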

[17] = qHTS assay for small molecule activators of the heat shock response signaling pathway - cell viability counter screen (AID 743209); further: nearly all actives have a fitted effect of over 50% in size
In short: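 Cytotoxicity counter screen run in parallel with the HSE beta-lactamase reporter, using the same wells. HeLa HSE-bla cells received compound for 5 h at 37 C; ATP-based CellTiter-Glo luminescence was measured after 30 min at room temperature.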

[18] = qHTS assay for small molecule activators of the heat shock response signaling pathway (AID 743210; active means well fitted activation curve with a large enough effect in the signal ratio in the repeat runs, with a control signal flat, not every such curve was filed as active; the % refers to the signal ratio; further: potency means the concentration at half of the fitted maximal effect;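 on activation: HeLa cells with beta-lactamase reporter driven by heat shock elements; series mostly up to about 63 µM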)
In short: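 Activation of heat shock element-controlled beta-lactamase expression is measured in HeLa cells by LiveBLAzer FRET fluorescence, with compound exposure lasting 5 h at 37 C and substrate loading 2.5 h at room temperature.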

[19] = qHTS assay to identify small molecule antagonists of the thyroid receptor (TR) signaling pathway (AID 743065)
In short: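 GH3.TRE-Luc rat pituitary cells carrying two TR response elements driving luciferase were plated for 4 h, given compound plus 1 nM T3 (final), and incubated 23.5 h at 37 C. ONE-Glo luminescence measured reporter inhibition; CellTiter-Fluor fluorescence tracked cytotoxicity.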

| Compound | Potency [1] | Potency [2] | Potency [3] | outcome [4] | outcome [5] | Potency [6] | outcome [7] | outcome [8] | Potency (Aromatase (Homo sapiens)) | Potency [9] | Potency [10] | outcome [11] | outcome [12] | Potency [13] | outcome [14] | Potency [15] | Potency [16] | Potency [17] | Potency [18] | Potency [19] |
| --- | --- | --- | --- | --- | --- | --- | --- | --- | --- | --- | --- | --- | --- | --- | --- | --- | --- | --- | --- | --- |
| C[C@H]1C(=O)O[C@@H]2CCN3CC=C(COC(=O)[C@](C)(O)[C@]1(C)O)[C@H]23 | inactive | inactive | inactive | inactive | inactive | inactive | inactive | inactive | inactive | inactive | inactive | inactive | inactive | inactive | inactive | inactive | inactive | inactive | inactive |  |
| C[C@]12CC[C@H](O)CC1=CC[C@@H]1[C@@H]2CC[C@]2(C)C(=O)CC[C@@H]12 | inactive | inactive |  | inactive |  |  |  | inactive | inactive | inactive | inactive | inactive | inactive |  | inactive |  | inactive | inactive | inactive | inactive |
| O=C/C=C/c1ccccc1 | inactive | inactive | inactive | inactive | inactive | inactive and 61.1 µM (active) | inactive | inactive | inactive | inactive | inactive | inactive | inactive | inactive | inactive | inactive | inactive | inactive | inactive |  |
| CSc1nnc(C(C)(C)C)c(=O)n1N | inactive | inactive |  | inactive |  |  |  | inactive |  |  |  | inactive |  |  | inactive | inactive | inactive | inactive | inactive | inactive |
| COC(=O)Nc1cccc(OC(=O)Nc2cccc(C)c2)c1 | inactive | inactive |  | inactive |  |  |  | inactive | inactive | inactive | 27.3 µM (active) and 2.73 µM (active) | inactive | inactive |  | inactive | 48.6 µM (active) and inactive | inactive | inactive |  | inactive |
| O=[N+]([O-])c1ccc(Cl)cc1 | inactive | inactive |  | inactive |  |  |  | inactive | inactive | inactive | inactive | inactive |  |  | inactive | inactive | inactive | inactive | inactive | inactive |
| Cc1cccc(N)c1C | inactive | inactive | inactive | inactive | inactive | inactive | inactive | inactive | inactive | inactive | inactive and 48.6 µM (active) | inactive | inactive | inactive | inactive | inactive | inactive | inactive | inactive |  |
| Nc1nc(N)nc(NC2CC2)n1 | inactive | inactive |  | inactive |  |  |  | inactive | inactive | inactive | inactive | inactive |  |  | inactive |  | inactive | inactive | inactive and 43.6 µM (active) | inactive |
| COc1nc(NC(C)C)nc(NC(C)C)n1 | inactive | inactive | inactive | inactive | inactive | inactive | inactive | inactive | inactive | inactive | inactive | inactive | inactive | inactive | inactive | inactive | inactive | inactive | inactive |  |
| CC(C)c1cccc(C(C)C)c1O | inactive | inactive | inactive | inactive | inactive | inactive | inactive | inactive | inactive | inactive | inactive | inactive | inactive | inactive | inactive | inactive | inactive | inactive | inactive |  |
| [N-]=[N+]=CC(=O)OC[C@H](N)C(=O)O | inactive | inactive |  | inactive |  |  |  | inactive |  |  |  | inactive |  |  | inactive | inactive | inactive | inactive |  | inactive |
| OCc1ccco1 | inactive | inactive | inactive | inactive | inactive | inactive | inactive | inactive | inactive | inactive | inactive | inactive | inactive | inactive | inactive | inactive | inactive | inactive | inactive |  |
| CNc1cnn(-c2cccc(C(F)(F)F)c2)c(=O)c1Cl | inactive | inactive |  | inactive |  |  |  | inactive | inactive | inactive | 27.3 µM (active) | inactive | inactive | inactive | inactive |  | inactive | inactive | inactive | inactive |
| O=C(O)Cc1ccccc1 | inactive | inactive | inactive | inactive | inactive | inactive | inactive | inactive | inactive | inactive | inactive | inactive | inactive | inactive | inactive | inactive | inactive | inactive | inactive |  |
| NNc1ccccc1 | inactive | inactive |  | inactive |  |  |  | inactive | inactive | inactive |  | inactive | inactive | 13.8 µM (active) and inactive | inactive | inactive | inactive | inactive | inactive |  |
| Cc1cccc(N)c1 | inactive | inactive | inactive | inactive | inactive | inactive | inactive | inactive |  | inactive |  | inactive | inactive | inactive | inactive | inactive | inactive | inactive | inactive |  |
| Nc1cc(Cl)cc(Cl)c1 | inactive | inactive |  | inactive |  |  |  | inactive | inactive | inactive | inactive | inactive | inactive |  | inactive | inactive | inactive | inactive | inactive |  |
